Hits are enriched below; roughly 7.4% of the tested compounds scored in any of these assays.
SMN2 splice enh: qHTS Assay for Enhancers of SMN2 Splice Variant Expression | HEK293 SMN2-luciferase splicing reporter, luminescence, 30-36 h | Potency, µM (top dose mostly 46.1 µM), without a hit: top-dose activity change, positive = activation, most hits filed as activators | hit rate 2.8% among 210,000; also: % of control where 0% means no effect; nearly all actives have a fitted effect of over 55% in size
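HEK293 cells carry an SMN2 minigene-luciferase reporter in which exon 7 inclusion puts luciferase in frame. Cells were seeded at 2000 cells/well, attached for 10-12 hours, then exposed to compounds for 30-36 hours at 37C before ONE-Glo luminescence.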
ELG1 genotoxic: qHTS screen for small molecules that induce genotoxicity in human embryonic kidney (HEK293T) cells expressing luciferase-tagged ELG1; HEK293T ELG1-luciferase reporter, luminescence, 16 h; AID 504466, 2011; hit rate 1.3% among 330,000; Potency, µM (series often up to 46 µM), for inactives: at the highest dose activity change, positive = activation, most hits filed as activators; also: % of control where 0% means no effect; nearly all actives have a fitted effect of over 60% in size
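HEK293T cells expressing luciferase-tagged ELG1 were treated with compound or DMSO for 16 hr at 37°C. Luciferase activity was then read after 30 min with ONE-Glo at room temperature; rising signal flags genetic stress.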
NPC1 prom act: qHTS Assay for NPC1 Promoter Activators; AID 485313, 2010; Potency, µM (top dose mostly 9.22 µM), for inactives: top-dose activation, usual class: activators; Huh7 NPC1 promoter luciferase reporter, 24 h; hit rate 2.4% among 320,000; also: % of control where 0% means no effect; nearly all actives have a fitted effect of over 60% in size
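Cells: Huh7 expressing luciferase under the NPC1 promoter, 1500/well. Seeded 2 h, compound added, incubated 24 h at 37 °C. Luciferase reagent, 10 min ambient, then luminescence.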
FLuc modulator: qHTS profiling assay for firefly luciferase inhibitor/activator using purifed enzyme and Km concentrations of substrates (counterscreen for miR-21 project); purified FLuc, Km substrates, luminescence inhibition; Potency, µM (top dose mostly 57.5 µM), for inactives: top-dose activity change, negative = inhibition, usual class: inhibitors; hit rate 6.9% among 360,000;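 also: plate controls were vehicle for no effect and reference inhibitor for full effect; nearly all actives have a fitted effect of over 55% in size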
Target sequence (P08659 whole entry, looked up): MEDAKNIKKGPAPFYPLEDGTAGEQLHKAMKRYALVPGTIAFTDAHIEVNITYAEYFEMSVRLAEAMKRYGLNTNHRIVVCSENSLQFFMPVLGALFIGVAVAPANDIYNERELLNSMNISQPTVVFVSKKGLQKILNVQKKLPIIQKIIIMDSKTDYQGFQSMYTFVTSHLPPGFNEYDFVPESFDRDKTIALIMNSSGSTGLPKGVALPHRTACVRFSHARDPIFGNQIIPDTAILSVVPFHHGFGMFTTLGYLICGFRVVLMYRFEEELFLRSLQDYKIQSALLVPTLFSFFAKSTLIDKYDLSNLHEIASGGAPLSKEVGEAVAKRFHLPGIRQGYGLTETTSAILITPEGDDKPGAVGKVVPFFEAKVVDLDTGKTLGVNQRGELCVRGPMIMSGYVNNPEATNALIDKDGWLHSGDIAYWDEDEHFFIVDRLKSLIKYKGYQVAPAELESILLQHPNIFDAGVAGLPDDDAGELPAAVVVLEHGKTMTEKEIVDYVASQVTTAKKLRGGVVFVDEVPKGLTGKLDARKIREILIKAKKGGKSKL
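Purified P. pyralis luciferase, 10 nM final, with Km-level 10 uM D-luciferin and 10 uM ATP in 50 mM Tris acetate pH 7.5, 10 mM Mg acetate, 0.01% Tween-20, 0.05% BSA; 6-point qHTS titration about 60 µM downward; luminescence read.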
Rab9 prom act: qHTS Assay for Rab9 Promoter Activators; Huh7 Rab9 promoter-luciferase reporter, luminescence, 24 h; hit rate 2.8% among 320,000; Potency, µM (doses to about 9.22 µM), inactives show at the highest dose activation, negative = inhibition, most hits filed as activators; also: % of control where 0% means no effect; nearly all actives have a fitted effect of over 60% in size
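Using Huh7 cells stably transfected with Rab9 promoter–luciferase, compounds were incubated 24 h at 37 °C, 5% CO2; luciferase luminescence was read 10 min after reagent addition.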
* marks the source's active call; other numbers are inactive results; ? = inconclusive; / = no result given; [ ] = another dose, or the depositor's remark. Calls follow the shape of the dose curve; as a rule, active = well fitted curve in the direction sought with a large enough effect; inconclusive = small, poorly fitted or top-dose-only effect, or another doubt; inactive = no such curve, though single readings can be large; an effect the other way counts as inactive or inconclusive. Potency is read from the fitted curve at half-maximal effect.

SMILES	SMN2 splice enh	ELG1 genotoxic	NPC1 prom act	FLuc modulator	Rab9 prom act
CC(Oc1ccc(Cl)cc1Cl)C(=O)Nc1cccc(O)c1 (stereo unspecified)	-0.5%	16.7%	-0.4%	16.9µM*	-4.4%
C(=N\Nc1nc(Nc2ccccc2)nc(N2CCCCC2)n1)/c1ccco1	/	-11.0%	4.7%	6.01µM*	25.7%
COc1ccc(-c2nc3ccccc3n2OCC(=O)O)cc1	/	?	8.6%	3.01µM*	19.0%
O=C1CN(C(=O)COc2ccc(Cl)cc2)C(c2ccccc2)c2cc(Br)ccc2N1 (stereo unspecified)	19.9%	/	/	-1.3%	/
CCN(C(=O)CSc1ccccn1)C1CCCCC1	/	-0.1%	/	/	/
CNc1nnc(-c2cc3cc(Cl)ccc3oc2=O)s1	?	18.4µM*	?	?	?
Cc1cc(SCC(=O)N(C)C2CCCCC2)nc2ccccc12	/	0.5%	/	/	/
COC(=O)c1ccc(-c2ncc(-c3cccc4ccccc34)o2)cc1	11.2µM*	4.2%	?	?	1.78µM*
Cc1ccc2c(c1)COc1c3ccc(C(=O)O)cc3nn1-2	/	-0.6%	-22.0%	1.35µM*	?
CCOC(=O)c1cccc(C2=CC(=O)C[C@H](c3ccc(Cl)cc3)C2)c1	/	-3.5%	-0.6%	0.7%	0.8%
CCc1cccc(C)c1NC(=O)C(NS(=O)(=O)c1ccc2c(c1)CCC(=O)N2)c1ccccc1 (stereo unspecified)	-0.1%	/	/	-2.3%	/
CCCN1C/C(=C/c2ccc3c(c2)OCO3)C(=O)/C(=C/c2ccc3c(c2)OCO3)C1	-72.6%	-18.7%	-10.9%	-1.3%	-24.8%
CC(CNC(=O)Cn1c(-c2cccs2)cc2cc(Cl)ccc21)c1ccccc1 (stereo unspecified)	/	/	/	-4.8%	/
O=C(/C=C(\O)c1ccccc1)C(=O)NNC(=O)c1ccccc1[N+](=O)[O-]	/	1.7%	10.7%	2.1%	0.8%
Cc1c(CC(=O)NCCCC(=O)O)c(=O)oc2cc3c(cc12)CCC(C)(C)O3	/	-8.2%	-34.4%	?	-33.1%
COc1cc(C(=O)NNC(=O)c2nn(C)c(=O)c3ccccc23)cc(OC)c1OC	/	-0.4%	/	/	/
COc1ccc(NC(=O)c2ccc(N(C)S(C)(=O)=O)cc2)cc1OC	16.4%	0.9%	7.9%	-10.3%[2.3 µM]	10.8%
Nc1ccc2nc(CCCCc3nc4ccccc4[nH]3)[nH]c2c1	/	-2.9%	-10.1%	4.4%	0.2%
O=C(O)c1cc(N/N=C/C(Cl)=C/c2ccccc2)ccc1Cl	0.891µM*	?	?	0.107µM*	?
CCOc1ccc(-c2cc(N3C(=O)Nc4ccccc4N3O)n[nH]2)cc1	4.1%	-3.0%	-2.3%	6.75µM*	-2.7%
O=C(NCc1cccs1)c1cc(-c2cccs2)on1	?	?	3.55µM*	?	3.55µM*
COc1cc(OC)c(Nc2c3c(nc4nc(-c5cccs5)nn24)CCCC3)cc1Cl	/	/	/	23.9µM*	/
Cc1cc(C(=O)N/N=C/c2cccn2C)n[nH]1	?	13.5%	15.1%	?	?
CC1=C(C(N)=O)C(c2cccc(Br)c2)n2nc(SCc3ccccc3Cl)nc2N1 (stereo unspecified)	/	/	/	-4.3%	/
O=C(NN1C(=O)/C(=C/c2ccc(O)c(O)c2)SC1=S)c1ccccc1	/	-6.3%	-16.9%	?	0.1%
SMILES	SMN2 splice enh	ELG1 genotoxic	NPC1 prom act	FLuc modulator	Rab9 prom act
Cc1cc(Cl)ccc1NNC(=O)CCc1ccccc1	/	-6.2%	7.6%	3.2%	4.7%
O=C(c1ccc2oc(CCCc3ccccc3)nc2c1)N1CCCC1	/	9.2µM*	3.16µM*	8.49µM*	1.78µM*
Cc1ccc(C(=O)N/N=C/c2cn(Cc3ccccc3)c3ccccc23)cn1	/	-0.7%	8.9%	12µM*	0.8%
Cc1nc2c(-c3ccccc3)cnn2c(N)c1-c1ccccc1	/	?	?	0.213µM*	16.2%
Oc1ccc(N=Nc2c(O)ccc3ccccc23)cc1	-21.3%	-1.2%	16.2%	26.9µM*	11.3%
CC(=O)Nc1cc(-c2ccccc2)ccc1O	6.7%	-2.3%	5.5%	-13.1%	15.4%
NC(=O)C(=O)N/N=C1\CCc2ccccc21	12.6µM*	?	7.3%	10.7µM*	21.2%
O=c1ccc2[n+]([O-])c3ccc(O)cc3oc-2c1	/	-9.7%	1.7%	15.1µM*	-0.4%
Cc1sc2c(c1C)CN(Cc1ccncc1)CN2C(=O)c1ccco1	-5.6%	1.3%	2.7%	?	9.6%
O=C(NCc1ccccn1)NC1CCCCC1	-7.7%	1.9%	-5.1%	0.3%	0.1%
COc1cccc(N=c2oc3ccccc3cc2-c2nc3ccccc3[nH]2)c1	15.8µM*	?	3.16µM*	9.53µM*	1.58µM*
CN(C)CCNc1ncnc2c1cnn2-c1ccc(Cl)cc1	26.1%	20.6µM*	15.7%	7.57µM*	?
COc1ccc(NC(=O)c2ccc(F)c(F)c2)c2ccccc12	/	-1.1%	1.0%	-0.6%	2.7%
CC(C)COc1ccc(C(=O)NCC2OCCc3ccccc32)cc1 (stereo unspecified)	-9.8%	/	/	?	/
Cc1ccc(/C=C/C(=O)NCCc2ccccc2)o1	/	?	?	16.9µM*	?
CC(=O)Nc1ccc(SCC(=O)c2cc(C)n(-c3ccccc3F)c2C)cc1	-70.4%	?	?	6.01µM*	23.5%
COC(=O)c1cn[nH]c1NC(=S)Nc1ccc(Cl)c(Cl)c1	10µM*	0.411µM*	0.631µM*	0.426µM*	0.355µM*
CCN(CC)c1ccc(-n2nc3cc(C)c(NC(=O)c4ccccc4F)cc3n2)cc1	-3.0%	/	/	?	/
CCc1ccc(-c2csc(NC(=O)C3=COCCO3)n2)cc1	/	?	0.891µM*	8.49µM*	0.794µM*
COc1ccc(OC)c(C2CC(=O)Nc3c2c(=O)[nH]c2nc4ccccc4n32)c1 (stereo unspecified)	-9.3%	/	/	-4.4%	/
c1ccc2cc(OCc3nc4ccccc4[nH]3)ccc2c1	2.82µM*	?	2.24µM*	1.9µM*	2µM*
COc1ccc(/C(N)=N/OC(=O)CC2CCCCC2)cc1	/	?	20.1%	16.9µM*	20.2%
Cc1nnc(SCC(=O)Nc2sccc2C(N)=O)s1	/	-2.6%	-1.1%	-4.8%	0.6%
CC(=O)c1ccc(OCc2cc(C(=O)N3CC[C@@H]4CCCC[C@H]4C3)no2)cc1	/	?	2.51µM*	9.53µM*	2µM*
CN(C(=O)c1ccco1)c1nnc(C23CC4CC(CC(C4)C2)C3)s1	15.8µM*	?	?	9.53µM*	?
COc1cccc(C(=O)NCc2cn3ccsc3n2)c1	24.2%	12.3%	-0.2%	-28.7%	-7.3%
CCOC(=O)c1cnc2nc(NCc3ccc(OCc4ccccc4)cc3)[nH]n2c1=O	18.7%	-2.5%	1.7%	10.7µM*	2.3%
